High-throughput results (PubChem BioAssay)
Compounds with a hit are over-represented: about 3.5% of the library has one in this group of screens.
Rv3671c inh – inhibits the M. tuberculosis serine protease Rv3671c. AID 2606. inhibition, % at 5.96 µM. 0.048% of 320,000 active. P9WHR9; in the data active = inhibition above about 38%;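 also: extracellular domain of Rv3671c used as enzyme; 0% = enzyme with DMSO and 100% = no enzyme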
Mtb FBA inh – inhibits M. tuberculosis FBA enzyme | 2.3% of 360,000 active | inhibition, % at 1 µM | purified M. tuberculosis FBA, fluorescence read-out | AID 588726; in the data active = inhibition above about 27%;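 also: 0% = vehicle and 100% = reference inhibitor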
UGM FP inh – inhibitors of M. tuberculosis UDP-galactopyranose mutase; P9WIQ1; purified UGM, fluorescence polarization probe displacement; 0.06% of 320,000 active; inhibition, % at 10 µM; in the data active = inhibition above about 10%, passing the limit was not always enough
Target sequence (P9WIQ1 whole entry, looked up): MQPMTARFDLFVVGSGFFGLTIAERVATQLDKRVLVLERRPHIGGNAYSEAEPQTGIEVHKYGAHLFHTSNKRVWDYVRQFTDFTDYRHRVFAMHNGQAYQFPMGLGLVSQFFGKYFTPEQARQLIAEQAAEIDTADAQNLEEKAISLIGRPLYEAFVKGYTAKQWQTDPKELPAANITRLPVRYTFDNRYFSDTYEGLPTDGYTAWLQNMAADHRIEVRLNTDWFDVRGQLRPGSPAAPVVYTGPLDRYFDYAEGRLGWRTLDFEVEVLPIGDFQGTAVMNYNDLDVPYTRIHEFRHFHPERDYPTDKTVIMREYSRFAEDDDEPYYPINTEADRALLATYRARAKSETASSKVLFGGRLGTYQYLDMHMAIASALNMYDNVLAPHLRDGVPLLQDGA
GDH-TPI inh – GDH-TPI coupled enzyme inhibition counter-screen; GDH-TPI coupled enzyme counterscreen, NADH absorbance; inhibition, % at 4.8 µM; 1.2% of 360,000 active; AID 588335; in the data active = inhibition above about 30%;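 also: 0% = DMSO wells and 100% = wells lacking the enzyme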
* marks the source's active call; other numbers are inactive results; / = no result given; + = active, no number.

SMILES | Rv3671c inh | Mtb FBA inh | UGM FP inh | GDH-TPI inh
CC(C)Cc1nc(NCCN2CCOCC2)c(C#N)c2c1COC(C)(C)C2 | -1 | 4 | 0 | 13
COc1ccc(C2CC(=O)c3c(ccc4ccccc34)N2)cc1OC (centres undefined) | -11 | -3 | -5 | -6
COCCCNc1oc(-c2ccccc2F)nc1C#N | 3 | + | 0 | 5
O=C(c1cc(Cl)nc2ccccc12)N1CCCCC1 | -8 | 3 | 0 | 1
COc1nc(=O)n(C2C=CC(=O)O2)cc1F (centres undefined) | / | 3 | / | 11
Cc1ccc(S(=O)(=O)NCC(=O)OCc2cc(=O)oc3cc(C)ccc23)cc1 | -1 | 3 | -2 | 13
O=C(c1cc(-c2cccc(Br)c2)nc2ccccc12)N1CCCC1 | 7 | 5 | -1 | 6
COc1cc(/C=N/NC(=O)c2nc(C)cc(C)n2)ccc1O | -1 | 1 | -5 | 37*
COc1ccc([C@@H]2[C@@H](C)N(c3ccccc3)c3ccccc3C(=O)N2Cc2ccccc2)cc1 | / | 5 | / | 1
CC(=O)c1ccc(Nc2nc(C(N)C3CCCCC3)cs2)cc1 (centres undefined) | / | 3 | / | 34*
Cc1cccc(NC(=S)NC(=O)/C=C/c2ccco2)n1 | 2 | -2 | 1 | 33*
O=C(c1cc(COc2ccc(F)c(F)c2)on1)N1CCN(C/C=C/c2ccccc2)CC1 | / | 2 | / | 6
Cc1c(OCC(=O)NCCN2CCOCC2)ccc2c1oc(=O)c1ccccc12 | -3 | 124* | 1 | 14
COC(=O)C1=CN(c2cc(C)cc(C)c2)C=C(C(=O)OC)C1c1cccc(F)c1 | 10 | 2 | -5 | -1
O=C(C(O)c1ccccc1)N1N=C(c2ccccc2)CC1(O)C(F)(F)F (centres undefined) | / | 0 | 0 | 3
COc1ccc(C)cc1NC(=O)C1CCN(S(=O)(=O)c2ccc3c(c2)NC(=O)CO3)CC1 | -2 | 3 | -1 | 1
O=C1NC(=O)C2(Br)Nc3ccc(Br)cc3C(=O)C2N1 (centres undefined) | / | 2 | / | 19
CCOc1ccc(S(=O)(=O)N(CC(=O)NCc2ccncc2)c2ccc(C)cc2)cc1 | -3 | -1 | 1 | -10
CN(C)c1ccc(C(=O)Nc2ccc(S(=O)(=O)NC3=NCCCCC3)cc2)cc1 | 8 | -1 | 0 | 33*
CCC(=O)Nc1cccc(-c2cc3ccccc3oc2=O)c1 | -11 | 1 | 2 | 23
Cc1cccc(/C=C\c2nc3ccccc3c(=O)[nH]2)c1 | -11 | -3 | 1 | 31*
NS(=O)(=O)c1ccc(N2N=C(c3ccccc3)CC2c2ccccc2Cl)cc1 (centres undefined) | / | 188* | / | 25
O=C(Nc1nc2cc3c(cc2s1)OCO3)C1=COCCO1 | -7 | -5 | 3 | 42*
Cc1ccc(C)c(NC(=O)C2CCCN(S(=O)(=O)c3c(C)noc3/C=C/N(C)C)C2)c1 (centres undefined) | -12 | -4 | 0 | 38*
O=C(Nc1nnc(S(=O)(=O)N2CCCC2)s1)c1cccc([N+](=O)[O-])c1 | 5 | 3 | -1 | 39*
SMILES | Rv3671c inh | Mtb FBA inh | UGM FP inh | GDH-TPI inh
COc1cc(/C=N/Nc2nc(=O)[nH]nc2C)ccc1O | -8 | -6 | 0 | 32*
C=CCn1c(O)c(N=NC(=O)OC(C)(C)C)c2ccccc21 | -7 | 0 | -3 | 4
CCN1C(=O)[C@H]2[C@@H](c3ccc(OC)cc3)N3C(=O)CN(CCOC)C(=O)[C@@]3(Cc3ccccc3)[C@H]2C1=O | 0 | -1 | -1 | -12
C[C@H](O)[C@@H]1CN2CCc3c([nH]c4ccccc34)[C@@H]2C[C@@H]1N(C)C(=O)NC1CCCCC1 | / | 0 | / | 3
CCC(=O)/C=C1/Sc2ccccc2N1CC | -3 | 0 | 0 | 39*
C=C(C)Cn1c2ccc(NC(=O)CCc3cccc(Cl)c3)cc2c(=O)n1C | / | + | / | 5
CCC12OC(=N)C(C#N)(C1C)C(C#N)(C#N)C(c1ccccc1)O2 (centres undefined) | -1 | 144* | 2 | 17
C=CCn1c(-c2ccc(OC)cc2)nc2nc3ccccc3nc21 | 6 | 144* | -2 | 31
CN(C)C(CNC(=O)C1CCN(S(=O)(=O)c2ccccc2C(F)(F)F)CC1)Cc1ccccc1 (centres undefined) | / | -2 | / | -7
CCc1nc(SCc2cc(=O)[nH]c3ccccc23)c2c(C)c(C)sc2n1 | / | 5 | / | 1
CC(C)OCCCNC(=O)c1c(N)n(/N=C/c2ccccn2)c2nc3ccccc3nc12 | -14 | 1 | 1 | 13
